Screening results as filed in PubChem BioAssay.
Compounds with a hit are over-represented: about 17% of the library has one in this group of screens.
TDP1 inh: blocks human tyrosyl-DNA phosphodiesterase 1 | Q9NUW8 | recombinant TDP1, AlphaScreen DNA substrate cleavage | Potency, µM (doses to about 130 µM), for the others: at the highest dose activity change, negative = inhibition, most hits filed as inhibitors | hit rate 0.28% among 350,000; note: % is set by controls: 0 for no effect and ±100 for the full control effect; nearly all actives have a fitted effect of over 40% in size
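Enzyme-compound mixtures sat 15 min at room temperature, followed by a 5 min reaction with 15 nM final substrate and 10 min with AlphaScreen beads. Recombinant human Tdp1 was used at 1 nM final.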
TDP1 cell noCPT: qHTS for Inhibitors of human tyrosyl-DNA phosphodiesterase 1 (TDP1): qHTS in cells in absence of CPT; DT40 Tdp1-/- hTDP1 cells, no CPT, ATP luminescence, 48 h; Potency, µM (highest dose often 46.2 µM), without a hit: at the top dose activity change, negative = growth inhibition, most hits filed as inhibitors; hit rate 15% among 420,000; note: % is set by controls: 0 for no effect and ±100 for the full control effect; nearly all actives have a fitted effect of over 55% in size
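Growth kinetics read by CellTiter-Glo luminescence after ≥48 hr at 37 °C. Cells: DT40 Tdp1-/- stably carrying human TDP1, 400 per well, compound exposure in the absence of CPT (DMSO vehicle).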
ClpP mod: qHTS Assay for Activators of ClpP; Potency, µM (highest dose often 57.5 µM), inactives show at the top dose activity change, negative = active; hit rate 1.9% among 340,000; purified B. subtilis ClpP, FRET peptide cleavage, 20 min; ATP-dependent Clp protease proteolytic subunit (Bacillus subtilis (strain 168)), P80244; active = well fitted falling curve with a large enough effect; inconclusive = small, poorly fitted or top-dose-only effect; inactive = no such curve, though single readings can be large or run the other way; note: the source files actives as falling curves though it sought activators and does not explain the sign; nearly all actives have a fitted effect of over 65% in size
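Purified B. subtilis ClpP, 10 microg/mL final in Tris/HCl pH8 with KCl, BSA, glycerol and Tween-20, cleaved an Abz/nitrotyrosine-quenched decapeptide. Fluorescence (ex 320, em 430) was read at 0 and 20 min at room temperature. Delta was normalized to 5.8 microM ADEP and DMSO/no-enzyme controls.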
DT40 TDP1 CPT: DT40-hTDP1 cell growth loss with CPT; chicken DT40 Tdp1-/-;hTDP1 cells + 20 nM CPT, ATP luminescence, 48 h; Potency, µM (highest dose often 46.2 µM), without a hit: top-dose activity change, negative = growth inhibition, actives largely listed as inhibitors; hit rate 12% among 420,000; note: % is set by controls: 0 for no effect and ±100 for the full control effect; nearly all actives have a fitted effect of over 55% in size
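Cell growth measured by CellTiter-Glo luminescence after a minimum 48 h, 37 C compound exposure with 20 nM CPT in Tdp1-knockout DT40 cells stably expressing hTDP1, seeded 400/well; qHTS titration format.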
* hit, by the source's call; ? = inconclusive; . = not tested or not shown; [ ] = remark or other dose. Unless noted, calls come from the whole dose curve; as a rule, active = well fitted curve in the direction sought with a large enough effect; inconclusive = small, poorly fitted or top-dose-only effect, or another doubt; inactive = no such curve, though single readings can be large; an effect the other way counts as inactive or inconclusive. Potency is the fitted concentration of half-maximal effect.

SMILES | TDP1 inh | TDP1 cell noCPT | ClpP mod | DT40 TDP1 CPT
CCOC(=O)C(C#N)=C(c1ccccc1)c1ccccc1 | 4% | ? | . | ?
CCC(=O)N1N=C(c2c(O)n(C)c(=O)n(C)c2=O)CC1c1ccccc1 (configuration not stated) | 7% | 4.1µM* | -6% | 3.7µM*
Cc1cccc(C)c1-n1nnnc1C(c1cccc2ccccc12)N1CCC2(CC1)C(=O)NCN2c1ccccc1 (configuration not stated) | . | 12µM* | 0% | 18µM*
COC(=O)c1ccc(NC(=O)CSc2nc3ccc(N4C(=O)C5C6C=CC(C6)C5C4=O)cc3s2)cc1 (configuration not stated) | 0% | 18µM* | -4% | 21µM*
COCCCNC(=O)c1c(N)n(Cc2ccco2)c2nc3ccccc3nc12 | 3% | 26µM* | 4% | ?
O=c1c2ccccc2nc(/C=C/c2ccccc2F)n1-c1cccc(O)c1 | 0%[2.28 µM] | ? | 5% | ?
Nc1nc(/C(=C/CC(=O)O)C(=O)NC2C(=O)N3C(C(=O)O)=CCSC23)cs1 (configuration not stated) | 25µM* | . | . | .
Cc1nn(Cc2ccccc2)c(Cl)c1C(=O)Nc1ccc(OC(F)(F)F)cc1 | 5% | ? | 8% | ?
CC(C)CON=O | 5% | . | . | .
CCCCCn1c(=O)c(C(=O)Nc2cc(C)ccn2)c(O)c2ccccc21 | . | 7.3µM* | -7% | 7.3µM*
ClC1=C(Cl)[C@]2(Cl)[C@@H]3[C@@H]4C[C@@H]([C@H]5O[C@@H]45)[C@@H]3[C@@]1(Cl)C2(Cl)Cl | . | -18%[92.5 µM] | . | 4%[92.5 µM]
C=CCN1CCC2(C)c3cc(O)ccc3C[C@H]1[C@H]2C | 9%[56.1 µM] | -16% | . | 1%
CCCCC[C@@H](O)C1C(=O)OC(C)[C@H](O)/C=C/C=C/C=C/C=C/C=C(\C)C(O)C(O)C(O)C[C@H](O)C[C@H](O)C[C@H](O)C[C@H](O)C[C@@H]1O (some centres not stated) | . | 0% | . | 6%
CC(=O)C1=C(O)C2(C)c3c(O)c(C)c(O)c(C(C)=O)c3OC2CC1=O (configuration not stated) | . | 23µM* | -1% | ?
Cc1cc(C)cc(-n2c(SCC(=O)NCc3ccc(F)cc3)nc3c([nH]c4ccccc43)c2=O)c1 | -1% | 16µM* | -11% | ?
O=P(Oc1ccc(-c2ccccc2)cc1)(N1CC1)N1CC1 | . | 9.2µM* | 0% | 2.1µM*
COc1ccc(CCNc2nc3c(c(=O)n(C)c(=O)n3C)n2Cc2ccc(F)cc2)cc1OC | 0% | 3.3µM* | 0% | 6.5µM*
CCCC(C)(COC(N)=O)COC(N)=O | 4% | -8% | . | -12%
CCc1ccccc1Nc1nn2c(=O)c3ccc(C(=O)Nc4cc(C)cc(C)c4)cc3nc2s1 | 6% | 8.2µM* | 2% | 8.2µM*
COC(=O)C1=C(c2ccc(-c3ccccc3)c(F)c2)C[C@@H]2CC[C@H]1N2C(=O)N1CCOCC1 | 4% | 1.3µM* | -2% | 1.2µM*
C=C[C@H]1CN2CCC1C[C@@H]2C(O)c1ccnc2ccccc12 (some centres not stated) | 5% | -1% | . | -3%
CCC1CO/C(=C(\C(Cl)=C(Cl)Cl)[N+](=O)[O-])N1Cc1ccc(Cl)nc1 (configuration not stated) | . | 2% | 0% | -16%
ClCC(Cl)CCl | 6% | . | . | .
Nc1c(Cl)c(Cl)c(Cl)c(Cl)c1Cl | . | -5%[92.5 µM] | . | -1%[92.5 µM]
NC(=NCc1ccc(Cl)cc1)SCCCc1cnc[nH]1 | 20% | ? | . | 21µM*
SMILES | TDP1 inh | TDP1 cell noCPT | ClpP mod | DT40 TDP1 CPT
C#CCOc1ccc(OC)cc1C(c1c(C)[nH][nH]c1=O)c1c(C)[nH][nH]c1=O | 6% | ? | . | 15%
COC(=O)C1=C(c2ccc(F)cc2OCc2ccccc2)C[C@@H]2CC[C@H]1N2C(=O)N1CCOCC1 | 1% | 7.3µM* | 1% | 8.2µM*
CC/C(=N\NC(=S)Nc1ccccc1)c1c(O)[nH]c(=O)[nH]c1=O | . | 8% | 3% | 9%
Cc1cc([N+](=O)[O-])c2ccccc2[n+]1[O-] | . | 0.052µM* | 1% | 0.046µM*
C[C@@H]1O[C@H](O[C@@H]2C=C3CC[C@H]4[C@@H](CC[C@]5(C)[C@@H](c6ccc(=O)oc6)CC[C@]45O)[C@@]3(C)CC2)[C@@H](O)[C@H](O)[C@@H]1O | 12%[21 µM] | . | . | .
CCC(=Nc1ccc2c(c1)CCC2)c1c(O)n(-c2ccc(OC)cc2)c(=O)[nH]c1=O | . | 15µM* | 2% | 21µM*
O=C(CNC(=O)c1ccc(Br)cc1)NCC(=O)OCC(=O)c1ccc([N+](=O)[O-])cc1 | 8% | -14% | 58% | ?
Cn1cc(C2=C(c3cn(C4CCN(Cc5ccccn5)CC4)c4ccccc34)C(=O)NC2=O)c2ccccc21 | . | -5% | . | 5%
C/C(=N\N1CCCCCC1)c1c(O)n(-c2ccccc2C)c(=O)[nH]c1=O | 1% | 0.13µM* | -1% | -66%
CCN(CC)S(=O)(=O)c1ccc(C)c(NCC(=O)Nc2ccc(C#N)c(Cl)c2)c1 | 0% | 15µM* | -1% | 16µM*
Cc1cscn1 | 0% | ? | 0% | -21%
Nc1ccc(CC(N)c2csc(Nc3ncccn3)n2)cc1 (configuration not stated) | . | 10µM* | -1% | 18µM*
O=C1NCN(c2ccccc2)C12CCN(C(c1ccccc1)c1nnnn1Cc1ccccc1)CC2 (configuration not stated) | . | ? | 0% | ?
COc1ccc(CNC(=O)Cn2c(=O)nc(-c3ccccc3F)c3cc(Cl)ccc32)cc1 | 1% | 2.1µM* | -8% | 1.5µM*
O=C(CCCN1CCC2(CC1)C(=O)N(Cc1cccc(F)c1)CN2c1ccccc1)c1ccc(F)cc1 | 13% | 15µM* | . | 30µM*
Fc1ccc(N2Cc3ccccc3-n3nncc3C2)cc1 | . | ? | -1% | ?
CC1CC(C)CN(S(=O)(=O)c2ccc3c(c2)oc(=O)n3CC(=O)N(C)Cc2ccccc2)C1 (configuration not stated) | . | ? | 2% | ?
O=C(Nc1ccc2nc(-c3cccs3)c(-c3cccs3)nc2c1)N1CCCCC1 | -5% | 11µM* | -11% | 8.9µM*
Cn1c(O)c(C2=NNC(c3ccc(Cl)cc3)C2)c(=O)n(C)c1=O (configuration not stated) | 11% | ? | . | 26µM*
